Laboratory results taken from PubChem BioAssay (NCATS).
Inconclusive results are not listed. Activity calls are given as the source filed them. Unless noted, calls come from the whole dose curve; as a rule, active = well fitted curve in the direction sought with a large enough effect; inconclusive = small, poorly fitted or top-dose-only effect, or another doubt; inactive = no such curve, though single readings can be large; an effect the other way counts as inactive or inconclusive.

Columns and labels:
[1] = molecular target: Lysosomal acid glucosylceramidase (Homo sapiens) (UniProt P04062); assay: Glucocerebrosidase-p2 (AID 348; in the data active = potency below about 10 µM; note: potency is the fitted concentration of half-maximal effect); conditions: purified GBA, blue fluorogenic substrate, 40 min
Lysosomal acid glucosylceramidase (Homo sapiens), sequence (P04062 whole entry, looked up): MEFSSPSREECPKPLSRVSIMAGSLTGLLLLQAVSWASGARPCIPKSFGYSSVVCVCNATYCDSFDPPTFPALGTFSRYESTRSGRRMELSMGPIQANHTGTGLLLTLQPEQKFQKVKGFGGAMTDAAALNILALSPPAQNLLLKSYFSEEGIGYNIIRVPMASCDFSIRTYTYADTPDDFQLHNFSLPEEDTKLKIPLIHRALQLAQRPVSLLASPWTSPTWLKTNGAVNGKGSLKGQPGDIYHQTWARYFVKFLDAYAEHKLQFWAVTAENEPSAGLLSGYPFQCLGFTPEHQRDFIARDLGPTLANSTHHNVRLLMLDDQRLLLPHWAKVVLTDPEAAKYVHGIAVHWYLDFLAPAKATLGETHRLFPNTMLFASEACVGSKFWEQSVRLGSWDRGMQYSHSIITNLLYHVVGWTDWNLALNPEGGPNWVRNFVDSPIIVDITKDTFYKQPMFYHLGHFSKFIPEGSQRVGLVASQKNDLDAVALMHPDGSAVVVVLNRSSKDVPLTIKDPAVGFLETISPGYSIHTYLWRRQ
Summary of the method: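 Normal human glucocerebrosidase (0.2 nM) with blue fluorogenic substrate (80 uM final) in citrate/phosphate pH 5.9 with 10mM sodium taurocholate, 0.01% tween-20; 40 min RT, NaOH/glycine stop; fluorescence Ex 365/Em 440; AC50 from a titration from 0.6 nM upwards.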

[2] = AP1 Signaling Pathway (AID 357; active = well fitted curve in either direction with a large enough effect, not every such curve was filed as active; note: % is set by controls: 0 for no effect and ±100 for the full control effect); conditions: ME-180 AP-1-bla reporter, EGF-induced, beta-lactamase ratio, 5 h; at 7.69 µM (top of the series) unless noted
Summary of the method: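 ME-180 cells with beta-lactamase reporter under AP-1 response element, stimulated with EC50 EGF; compounds tested in titration series, 5 h at 37 °C. CCF4 substrate added 2.5 h at room temperature; 460/530 nm emission ratio gave %activity and AC50.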

[3] = molecular target: Cytochrome P450 1A2 (Homo sapiens) (UniProt P05177); assay: p450-cyp1a2 (AID 410; calls by dose curve; note: potency is the fitted concentration of half-maximal effect); conditions: recombinant CYP1A2, luciferin-ME demethylation, luminescence; series mostly up to 57 µM
Cytochrome P450 1A2 (Homo sapiens), sequence (P05177 whole entry, looked up): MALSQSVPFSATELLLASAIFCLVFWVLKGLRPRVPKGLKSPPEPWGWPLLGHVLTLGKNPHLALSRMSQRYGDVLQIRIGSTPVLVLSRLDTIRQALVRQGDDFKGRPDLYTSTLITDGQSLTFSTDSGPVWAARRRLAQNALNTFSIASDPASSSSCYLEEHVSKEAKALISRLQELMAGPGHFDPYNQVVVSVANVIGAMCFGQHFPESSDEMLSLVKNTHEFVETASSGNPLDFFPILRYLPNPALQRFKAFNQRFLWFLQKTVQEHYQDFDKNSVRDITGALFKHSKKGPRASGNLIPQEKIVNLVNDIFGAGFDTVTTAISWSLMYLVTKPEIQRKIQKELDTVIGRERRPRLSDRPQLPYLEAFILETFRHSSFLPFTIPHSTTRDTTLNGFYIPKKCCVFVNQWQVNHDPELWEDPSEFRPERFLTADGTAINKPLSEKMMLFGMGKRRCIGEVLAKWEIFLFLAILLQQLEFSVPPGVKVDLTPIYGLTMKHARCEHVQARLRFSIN
Summary of the method: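 Luminescent demethylation readout: Luciferin-ME (100uM, equal to Km) turned over by 20nM CYP1A2 for 60 min at room temperature after NADPH regeneration addition, following 10 min compound preincubation. Normalization used 57 uM furafylline as full inhibition.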

[4] = NFAT Signaling Pathway (AID 444; active = well fitted curve in either direction with a large enough effect, not every such curve was filed as active;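 note: carbachol stimulus at about its EC50 of 1 µM final; % is set by controls: 0 for no effect and ±100 for the full control effect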); conditions: Jurkat NFAT-bla M1, carbachol, beta-lactamase ratio, 5 h; at 7.69 µM (top of the series) unless noted
Summary of the method: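 Read-out: CCF4 FRET ratio (460 nm/530 nm) after 1 h RT dye loading, used for %activity and AC50 from titration series. Cells: Jurkat NFAT-β-lactamase/M1 line, treated with compound plus 1 uM carbachol for 5 h, 37 °C.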

[5] = Stat Signaling Pathway (AID 446; active = well fitted curve in either direction with a large enough effect, not every such curve was filed as active;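 note: ME-180 cervical cancer cells given 40 pM IL-6 alongside compound; SIE-controlled beta-lactamase reporter measured as 460/530 nm FRET emission ratio; % is set by controls: 0 for no effect and ±100 for the full control effect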); conditions: ME-180 SIE beta-lactamase reporter, IL-6 stimulated, 5 h; at 7.69 µM (top of the series) unless noted
Summary of the method: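 Emission at 460 and 530 nm (excitation 405 nm) reports SIE-controlled beta-lactamase in ME-180 cells. Cells received compound with 40 pM IL-6 for 5 hrs at 37 C; data scaled between 300 pM IL-6 and 125 nM JAK-inhibitor controls.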

[6] = molecular target: Glucocorticoid receptor (Homo sapiens) (UniProt P04150); assay: GR-EFC Redistribution (AID 451; calls by dose curve; note: potency is the fitted concentration of half-maximal effect); conditions: CHO-K1 GR-EFC translocation, beta-gal luminescence, 2 h
Glucocorticoid receptor (Homo sapiens), sequence (P04150 whole entry, looked up, the tested form may be a part): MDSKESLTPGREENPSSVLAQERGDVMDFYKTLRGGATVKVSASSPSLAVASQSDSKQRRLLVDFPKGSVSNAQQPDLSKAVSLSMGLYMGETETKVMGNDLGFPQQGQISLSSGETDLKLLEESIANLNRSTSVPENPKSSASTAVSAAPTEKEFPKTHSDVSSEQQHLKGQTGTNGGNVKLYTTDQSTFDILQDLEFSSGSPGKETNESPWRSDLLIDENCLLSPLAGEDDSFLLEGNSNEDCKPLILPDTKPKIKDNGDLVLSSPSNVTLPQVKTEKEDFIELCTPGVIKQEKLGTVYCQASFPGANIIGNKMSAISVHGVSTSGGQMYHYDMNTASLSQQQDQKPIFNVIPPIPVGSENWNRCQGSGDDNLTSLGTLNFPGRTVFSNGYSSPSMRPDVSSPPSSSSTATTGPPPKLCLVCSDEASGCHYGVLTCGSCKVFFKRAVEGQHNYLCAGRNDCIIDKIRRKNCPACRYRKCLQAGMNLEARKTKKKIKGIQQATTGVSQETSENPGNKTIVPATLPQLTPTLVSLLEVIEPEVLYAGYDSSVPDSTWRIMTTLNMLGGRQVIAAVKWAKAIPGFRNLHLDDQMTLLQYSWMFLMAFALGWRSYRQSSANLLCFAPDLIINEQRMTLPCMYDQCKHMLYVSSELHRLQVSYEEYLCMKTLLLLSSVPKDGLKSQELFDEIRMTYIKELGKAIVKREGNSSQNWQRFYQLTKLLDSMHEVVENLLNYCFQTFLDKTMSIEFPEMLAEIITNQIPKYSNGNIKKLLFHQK
Summary of the method: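 Translocation of GR-ED fusion to nuclear EA restores b-gal, read by luminescence after 1 h room-temperature detection. Engineered CHO-K1 biosensor cells, 1,000/well, exposed 2 h at 37 C to titrations up to 46 uM final.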

[7] = molecular target: Mitogen-activated protein kinase 10 (Mus musculus) (UniProt Q61831); assay: JNK3 AlphaScreen Assay (AID 530; active = well fitted curve in either direction with a large enough effect, not every such curve was filed as active;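 note: kinase came from lysate of stimulated human HepG2 cells; signal reports phosphorylation of biotinylated GST-cJun 1-79 at Ser73 with 10 µM ATP; % is set by controls: 0 for no effect and ±100 for the full control effect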); conditions: JNK3 lysate, c-Jun phosphorylation; series mostly up to 57.1 µM
Summary of the method: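 qHTS titrations with 15 min compound pre-incubation before adding ATP (10 uM final). Read-out: AlphaScreen of Ser73-phosphorylated biotin-GST-cJun using HepG2 lysate JNK3 activated by IL-1β and TNFα.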

[8] = molecular target: 3',5'-cyclic-AMP phosphodiesterase 4B (Homo sapiens) (UniProt Q07343); assay: qHTS Assay for Inhibitors of PDE-IV (AID 607; active = well fitted activation curve with a large enough effect in the main read-out, with a control signal flat, not every such curve was filed as active; note: % of control where 0% means no effect); conditions: HEK293 ACTOne CNG channel cells, membrane potential fluorescence; series mostly up to 22.9 µM
3',5'-cyclic-AMP phosphodiesterase 4B (Homo sapiens), sequence (Q07343 whole entry, looked up): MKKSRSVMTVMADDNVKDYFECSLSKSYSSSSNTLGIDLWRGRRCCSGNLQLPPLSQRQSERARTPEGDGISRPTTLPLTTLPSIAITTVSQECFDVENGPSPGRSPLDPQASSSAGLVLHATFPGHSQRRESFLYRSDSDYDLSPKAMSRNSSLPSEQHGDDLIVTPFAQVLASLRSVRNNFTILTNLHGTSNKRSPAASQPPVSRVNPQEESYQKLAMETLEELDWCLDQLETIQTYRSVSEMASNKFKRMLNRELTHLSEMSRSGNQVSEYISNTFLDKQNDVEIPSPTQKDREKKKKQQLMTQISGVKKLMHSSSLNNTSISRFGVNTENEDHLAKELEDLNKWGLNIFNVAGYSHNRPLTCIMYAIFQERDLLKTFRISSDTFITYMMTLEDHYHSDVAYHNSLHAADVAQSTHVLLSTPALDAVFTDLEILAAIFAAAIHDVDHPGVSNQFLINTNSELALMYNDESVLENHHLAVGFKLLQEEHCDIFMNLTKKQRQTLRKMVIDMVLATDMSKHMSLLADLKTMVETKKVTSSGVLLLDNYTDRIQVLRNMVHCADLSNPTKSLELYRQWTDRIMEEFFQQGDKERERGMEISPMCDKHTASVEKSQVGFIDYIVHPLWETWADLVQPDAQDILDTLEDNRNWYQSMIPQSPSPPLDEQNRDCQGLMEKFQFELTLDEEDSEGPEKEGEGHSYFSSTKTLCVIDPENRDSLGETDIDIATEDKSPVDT
Summary of the method: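 The readout is membrane depolarisation from a cAMP-sensing CNG channel, detected with a potential dye at ex 535/em 590. Cells were HEK293-derived (endogenous PDE-IV) at 1000 cells/well, titrated up to 22.9 uM final.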

[9] = molecular target: Cytochrome P450 2C9 (Homo sapiens) (UniProt P11712); assay: qHTS Assay for Inhibitors and Substrates of Cytochrome P450 2C9 (AID 883); conditions: recombinant CYP2C9, luciferin-H luminescence, 60 min; series mostly up to 57.1 µM; note: % is set by controls: 0 for no effect and ±100 for the full control effect; nearly all actives have a fitted effect of over 60% in size
Cytochrome P450 2C9 (Homo sapiens), sequence (P11712 whole entry, looked up): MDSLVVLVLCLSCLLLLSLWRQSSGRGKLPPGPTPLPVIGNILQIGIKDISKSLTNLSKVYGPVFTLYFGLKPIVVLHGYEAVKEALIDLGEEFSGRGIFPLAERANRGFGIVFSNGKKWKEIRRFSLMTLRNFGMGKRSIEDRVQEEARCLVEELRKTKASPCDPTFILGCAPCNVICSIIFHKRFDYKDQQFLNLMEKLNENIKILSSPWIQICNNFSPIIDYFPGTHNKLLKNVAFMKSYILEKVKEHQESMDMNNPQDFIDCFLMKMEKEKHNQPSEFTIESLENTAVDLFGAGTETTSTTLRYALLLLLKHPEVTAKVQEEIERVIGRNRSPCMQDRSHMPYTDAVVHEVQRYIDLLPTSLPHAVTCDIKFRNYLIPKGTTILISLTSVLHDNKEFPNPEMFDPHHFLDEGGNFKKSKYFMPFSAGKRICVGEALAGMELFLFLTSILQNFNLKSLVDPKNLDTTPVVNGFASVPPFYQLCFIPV
Summary of the method: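 Turnover of Luciferin-H (100uM, KM) by 10nM human CYP2C9 was measured over 60 min at 37C with NADPH regeneration; inhibitors and some substrates reduce luminescence. Data normalized to sulphaphenazole 57uM.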

[10] = molecular target: Cytochrome P450 3A4 (Homo sapiens) (UniProt P08684); assay: qHTS Assay for Inhibitors and Substrates of Cytochrome P450 3A4 (AID 884); conditions: recombinant CYP3A4, Luciferin-PPXE luminescence; series mostly up to 57.1 µM; note: % is set by controls: 0 for no effect and ±100 for the full control effect; nearly all actives have a fitted effect of over 50% in size
Cytochrome P450 3A4 (Homo sapiens), sequence (P08684 whole entry, looked up): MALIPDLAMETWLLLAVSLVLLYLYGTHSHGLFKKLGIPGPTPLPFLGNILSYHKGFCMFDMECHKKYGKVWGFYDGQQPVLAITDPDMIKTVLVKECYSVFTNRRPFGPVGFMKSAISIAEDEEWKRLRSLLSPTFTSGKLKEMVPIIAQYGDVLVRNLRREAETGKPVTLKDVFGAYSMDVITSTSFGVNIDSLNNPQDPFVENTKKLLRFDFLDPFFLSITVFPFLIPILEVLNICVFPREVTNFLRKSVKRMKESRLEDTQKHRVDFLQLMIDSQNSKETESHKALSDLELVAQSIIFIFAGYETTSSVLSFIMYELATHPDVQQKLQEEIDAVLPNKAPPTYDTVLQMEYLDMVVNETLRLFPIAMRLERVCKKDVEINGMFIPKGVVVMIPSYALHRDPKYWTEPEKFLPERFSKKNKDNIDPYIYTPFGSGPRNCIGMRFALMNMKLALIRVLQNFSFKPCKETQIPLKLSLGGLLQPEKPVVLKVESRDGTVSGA
Summary of the method: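 Luminescent readout of luciferin produced by CYP3A4 (20 nM) dealkylation of Luciferin-PPXE, 25 uM (its KM). NADPH-driven reaction ran 60 min at RT after 10 min compound preincubation; data scaled to 57 uM ketoconazole as 100% inhibition.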

[11] = molecular target: Cytochrome P450 2C19 (Homo sapiens) (UniProt P33261); assay: qHTS Assay for Inhibitors and Substrates of Cytochrome P450 2C19 (AID 899); conditions: recombinant CYP2C19, luciferin-H EGE luminescence; series mostly up to 57.1 µM; note: potency is the fitted concentration of half-maximal effect; nearly all actives have a fitted effect of over 60% in size
Summary of the method: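 Reactions contain 5nM enzyme, 10uM Luciferin-H EGE (KM) and 50mM KPO4; compound preincubates 10 min at 37C, NADPH regeneration starts turnover for 60 min. Luminescence after detection reagent gives activity.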

[12] = qHTS Assay for Identification of Small Molecule Agonists for Hypoxia Response Element Signaling Pathway (AID 914; active = well fitted activation curve with a large enough effect in the signal ratio, with a control signal flat, not every such curve was filed as active; the % refers to the signal ratio; note: % of control where 0% means no effect); conditions: ME-180 (cervical carcinoma) HRE-bla reporter, beta-lactamase ratio, CoCl2, 17 h; activation: stronger effect = higher value
Summary of the method: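 HRE-bla ME-180 assay for agonist-like enhancement of an EC50 CoCl2 stimulus: 17 h at 37 degrees Celsius, CCF4 for 2.5 h, ratiometric 460/530 nm signal converted to %Activity and fitted to AC50.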

[13] = qHTS Assay for Lipid Storage Modulators (AID 1519; calls by dose curve); conditions: Drosophila S3 cells, BODIPY lipid droplet/cell ratio, laser cytometry, cells loaded with oleic acid; for activity change, negative = inhibition: at 57.5 µM (top of the series)
Summary of the method: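 Cells seeded at 5,000 per well were treated with compounds over a concentration series and loaded with oleic acid (400 uM, as added). Lipid droplet fluorescence (488 nm excitation, 500-530 nm channel) was read by laser-scanning cytometry and normalized to 20 uM Triacsin C.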

[14] = molecular target: Dual specificity protein kinase CLK4 (Homo sapiens) (UniProt Q9HAZ1); assay: qHTS Assay for Inhibitors of CDC-like Kinase 4 (Kinase-Glo Assay) (AID 1770); conditions: recombinant Clk4, Kinase-Glo ATP depletion luminescence; series mostly up to 66.7 µM; note: % is set by controls: 0 for no effect and ±100 for the full control effect; nearly all actives have a fitted effect of over 65% in size
Dual specificity protein kinase CLK4 (Homo sapiens), sequence (Q9HAZ1 whole entry, looked up): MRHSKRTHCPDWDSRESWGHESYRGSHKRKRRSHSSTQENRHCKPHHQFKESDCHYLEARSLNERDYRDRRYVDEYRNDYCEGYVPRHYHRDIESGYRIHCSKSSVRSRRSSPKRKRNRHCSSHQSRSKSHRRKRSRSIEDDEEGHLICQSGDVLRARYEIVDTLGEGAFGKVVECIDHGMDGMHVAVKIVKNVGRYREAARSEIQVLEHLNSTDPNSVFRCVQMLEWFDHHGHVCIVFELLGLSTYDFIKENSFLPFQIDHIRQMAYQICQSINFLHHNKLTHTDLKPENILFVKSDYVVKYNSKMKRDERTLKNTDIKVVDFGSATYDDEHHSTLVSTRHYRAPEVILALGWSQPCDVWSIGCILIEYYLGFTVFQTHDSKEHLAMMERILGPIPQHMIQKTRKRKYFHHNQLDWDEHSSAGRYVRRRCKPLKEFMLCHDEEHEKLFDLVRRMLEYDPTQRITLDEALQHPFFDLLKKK
Summary of the method: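 Inhibition was judged from remaining ATP, measured by Ultra-Glo luciferase bioluminescence after Clk4 (25 nM) had acted on RS peptide at 1 uM ATP for 4.5 hours, room temperature.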

[15] = molecular target: Dual specificity protein kinase CLK4 (Homo sapiens) (UniProt Q9HAZ1); assay: qHTS Assay for Inhibitors of CDC-like Kinase 4 (ADP-Glo Assay) (AID 1771); conditions: recombinant CLK4, ADP-Glo luminescence; series mostly up to 80 µM; note: % is set by controls: 0 for no effect and ±100 for the full control effect; nearly all actives have a fitted effect of over 70% in size
Summary of the method: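 ADP production was read by ADP-Glo luminescence after residual ATP depletion, following 1 h room-temperature reaction of 25 nM Clk4, 1 uM ATP and 100 uM RS peptide with MgCl2, EGTA, DTT and Triton X-100.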

[16] = molecular target: Dual specificity protein kinase CLK4 (Homo sapiens) (UniProt Q9HAZ1); assay: qHTS Assay for Inhibitors of CDC-like Kinase 4 (ADP-FP Assay) (AID 1795); conditions: Transcreener ADP fluorescence polarization; series mostly up to 50 µM;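 note: recombinant human CLK4 phosphorylating RS repeat peptide at 1 µM ATP; % is set by controls: 0 for no effect and ±100 for the full control effect; nearly all actives have a fitted effect of over 60% in size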
Summary of the method: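 Inhibition of ADP formation by 6.25 nM Clk4 is measured using 1 uM ATP and 100 uM RS repeat peptide over one hour. Produced ADP displaces a fluorescent tracer from antibody, lowering polarization.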

[17] = molecular target: Ubiquitin carboxyl-terminal hydrolase 1 (Homo sapiens) (UniProt O94782); assay: Inhibitors of USP1/UAF1: Pilot qHTS (AID 504865); conditions: purified USP1/UAF1, Ub-rhodamine cleavage fluorescence; series mostly up to 54.9 µM;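 note: rhodamine fluorescence freed from ubiquitin-rhodamine substrate followed over time; top concentration of the series differs between compounds; % is set by controls: 0 for no effect and ±100 for the full control effect; nearly all actives have a fitted effect of over 35% in size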
Ubiquitin carboxyl-terminal hydrolase 1 (Homo sapiens), sequence (O94782 whole entry, looked up): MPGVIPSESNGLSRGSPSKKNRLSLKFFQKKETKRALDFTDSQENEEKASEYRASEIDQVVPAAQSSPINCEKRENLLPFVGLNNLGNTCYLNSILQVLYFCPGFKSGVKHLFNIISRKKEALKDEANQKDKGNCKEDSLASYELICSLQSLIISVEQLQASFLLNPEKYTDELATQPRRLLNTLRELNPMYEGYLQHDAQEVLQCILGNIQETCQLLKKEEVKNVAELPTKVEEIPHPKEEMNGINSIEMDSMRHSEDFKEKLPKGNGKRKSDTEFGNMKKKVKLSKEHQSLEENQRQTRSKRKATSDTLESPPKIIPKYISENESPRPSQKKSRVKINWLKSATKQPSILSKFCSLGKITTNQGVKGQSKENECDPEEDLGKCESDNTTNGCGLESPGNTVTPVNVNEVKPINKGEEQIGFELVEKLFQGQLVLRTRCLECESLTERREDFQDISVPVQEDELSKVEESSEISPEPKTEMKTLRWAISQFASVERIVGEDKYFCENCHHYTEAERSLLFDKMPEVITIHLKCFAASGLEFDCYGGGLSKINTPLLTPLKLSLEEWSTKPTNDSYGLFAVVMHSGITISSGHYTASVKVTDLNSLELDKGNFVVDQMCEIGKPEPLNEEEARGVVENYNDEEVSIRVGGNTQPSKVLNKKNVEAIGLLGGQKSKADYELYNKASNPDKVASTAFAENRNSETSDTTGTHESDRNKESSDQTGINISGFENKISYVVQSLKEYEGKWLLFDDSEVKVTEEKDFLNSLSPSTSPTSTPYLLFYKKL
Summary of the method: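 Kinetic fluorescence assay: 1nM USP1/UAF1, 15 min compound preincubation, then 150nM Ub-Rho; 480/540 nm.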

[18] = Primary qHTS for small molecule stabilizers of the endoplasmic reticulum resident proteome: Secreted ER Calcium Modulated Protein (SERCaMP) assay (AID 1508630); conditions: SH-SY5Y GLuc-SERCaMP (Gaussia luciferase released on ER calcium loss) secretion, thapsigargin, luminescence; series mostly up to 38.4 µM; note: % is set by controls: 0 for no effect and ±100 for the full control effect
Summary of the method: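 The SH-SY5Y reporter protocol was run at 3 concentrations up to 38.3 uM (primary) or 11 concentrations (follow-up): 16 h compound, 100 nM thapsigargin for 4 h, then extracellular luciferase luminescence.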

[19] = molecular target: Glucocorticoid receptor (Homo sapiens) (UniProt P04150); assay: GR-GFP Redistribution (AID 450;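 active = compounds whose dose series gives a full or clear partial fitted curve of increased nuclear translocation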; note: potency is the fitted concentration of half-maximal effect); conditions: U2OS GR-GFP nuclear translocation, laser cytometry, 2 h
[20] = molecular target: Cytochrome P450 3A4 (Homo sapiens) (UniProt P08684); assay: qHTS Assay for Activators of Cytochrome P450 3A4 (AID 885); conditions: recombinant CYP3A4, Luciferin-PPXE luminescence, 60 min; series mostly up to 57.1 µM; note: nearly all actives have a fitted effect of over 65% in size
Summary of the method: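 Activators are scored by enhanced luminescence from CYP3A4 conversion of luciferin-PPXE (25uM, equal to KM) to luciferin, after 60 min at RT with an NADPH-regenerating system.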

[21] = measured here: cell count channel max response
[22] = measured here: lipid channel max response

c1ccc(Nc2cc(-c3ccoc3)ncn2)cc1
22%: max response [13, 22]
inactive: Potency [1] > 11.4 µM | activity change, negative = inhibition [2] -8.62% | activity change, negative = inhibition [4] -0.633% | activity, negative = inhibition [5] -2.05% | Potency [6] > 46 µM | outcome [7] | Potency [8] | activity change, negative = inhibition [9] -13.3% [at 2.29 µM] | Potency [10] | activation [12] -8.49% | activity change, negative = inhibition [13] 8.08% | Potency [14] | Potency [15] | Potency [16] | Potency [17] | Potency [18]
active: Potency [3] 15.8 µM | Potency [11] 7.94 µM
15%: max response [13, 21]

COCCNc1nc(-c2ccccc2OC)nc2ccccc12
active: Potency [3] 0.794 µM
inactive: Potency [1] > 2.29 µM | activity change, negative = inhibition [2] 12.5% | activity change, negative = inhibition [4] 8.54% | activity, negative = inhibition [5] 7.08% | Potency [19] > 46 µM | Potency [6] > 46 µM | outcome [7] | Potency [8] | Potency [20] | activity change, negative = inhibition [13] 6.78% | Potency [14] | Potency [15] | Potency [16] | Potency [17] | Potency [18]
15.3%: max response [13, 21]
15.6%: max response [13, 22]

Cc1noc(C)c1-c1cc(N2CCN(C)CC2)ncn1
inactive: Potency [1] > 11.4 µM | activity change, negative = inhibition [2] 4.49% | activity change, negative = inhibition [4] -0.822% | activity, negative = inhibition [5] 7.9% | Potency [6] > 46 µM | outcome [7] | Potency [8] | activity change, negative = inhibition [9] 31% [at 2.29 µM] | activity change, negative = inhibition [13] 3.89% | Potency [14] | Potency [15] | Potency [16] | Potency [17] | Potency [18]
22.8%: max response [13, 21]
26.7%: max response [13, 22]
active: Potency [3] 10 µM

Cn1c(=O)c(-c2cccs2)nc2cnc(N3CCOCC3)nc21
active: Potency [3] 5.01 µM
14.1%: max response [13, 21]
16.5%: max response [13, 22]
inactive: Potency [1] > 11.4 µM | activity change, negative = inhibition [2] -14% | activity change, negative = inhibition [4] -9.83% | activity, negative = inhibition [5] -4.84% | Potency [19] > 9.22 µM | Potency [6] > 46 µM | outcome [7] | Potency [8] | activation [12] 11.8% | activity change, negative = inhibition [13] 5.09% | Potency [14] | Potency [15] | Potency [16] | Potency [17] | Potency [18]

COCCn1c(=O)cnc2cnc(Oc3ccc(OC)cc3)nc21
10.8%: max response [13, 22]
active: Potency [3] 5.01 µM
inactive: Potency [1] > 11.4 µM | activity change, negative = inhibition [2] -2.08% | activity change, negative = inhibition [4] -2.59% | activity, negative = inhibition [5] -5.99% | Potency [19] > 9.22 µM | Potency [6] > 46 µM | outcome [7] | Potency [8] | Potency [20] | activity change, negative = inhibition [13] 2.42% | Potency [14] | Potency [15] | Potency [16] | Potency [17] | Potency [18]
12.6%: max response [13, 21]
